# Reference: PubChem BioAssay (NCI)
# This is part of a sample that, as a whole, favours compounds with a hit. Of some 83,000 tested, about 20% had one in any assay.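 Cells were grown in 96-well plates and exposed to the test compound at a single concentration for 48 hours; results are reported as percent growth, with values below 10 considered active.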 Calls of active or inactive are those of the source.
# Tested on: HL-60(TB) leukemia
# Experiment: NCI-60 one-dose screen, 48 h (100 = growth as untreated, 0 = no growth, -100 = all killed)
# Details: 10 µM unless noted
row,SMILES,growth
1,O=S(=O)(O)c1ccc(O)c(C2CCCCC2)c1,131% (inactive)
2,C#Cc1cccc(NC(=O)c2ccc(NC(=O)C=C)cc2)c1,80.6% [8.25 µM] (inactive)
3,O=C(COc1ccc(/C=C2\CSc3ccccc3C2=O)cc1)Nc1nccs1,-22.4% (active)
4,CCOC(=O)C1=C(C)N(C)C(=O)N(C)C1c1ccccc1 (stereo unspecified),-4.05% (active)
5,O=C(O)CCCCCCCCCCN1C(=O)/C(=C2/C(=O)N(CC(=O)O)c3ccc(Br)cc32)SC1=S,9.25% (active)
6,O=C1C2(c3ccccc3)C(c3ccccc3)=C(c3ccccc3)C1(c1ccccc1)C1CC=CC12 (stereo unspecified),76.3% (inactive)
7,C[C@@H]1CN(c2nc3c(cc2F)c(=O)c(C(=O)O)cn3C(C)(C)C)C[C@H](C)N1,97% (inactive)
8,CCOC(C=O)OCC,104% (inactive)
9,N=C(N)c1ccc(-c2ccc(-c3ccccc3)o2)o1,-17% (active)
10,Cc1ccc2c(=O)cc(C(=O)Nc3sc4c(c3C(=O)NCc3cccnc3)CCCC4)oc2c1C,88.3% (inactive)
11,Cc1nc2sc(C(=O)Nc3cccc(Br)c3C)c(N)c2cc1C(O)c1ccccc1 (stereo unspecified),-46.6% (active)
